Growth data for 18 compounds are collected here from PubChem BioAssay (NCI).

Holding throughout (test): NCI-60 one-dose screen, 48 h (100 = growth as untreated, 0 = no growth, -100 = all killed)
For experiment [1], the system named is BT-549 breast. As to conditions: 10 µM unless noted.
Experiment [2] relates to SW-620 colon. The settings on record: 10 µM unless noted.
Experiment [3] deals with MCF7 breast. As to conditions: 10 µM.
Experiment [4] has as its system HCT-116 colon. As to conditions: 10 µM unless noted.
The test system of experiment [5] is HCC-2998 colon. As to conditions: 10 µM unless noted.
In experiment [6] the test system is KM12 colon. The settings on record: 10 µM unless noted.
For experiment [7], the system named is MDA-MB-435 melanoma. As to conditions: 10 µM unless noted.

This is part of a sample that, as a whole, favours compounds with a hit. Of some 83,000 tested, about 20% had one in any assay.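 In brief: 96-well plates, 48 h treatment, single concentration, percent growth endpoint.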 A number with no mark means an inactive call. The source made the active and inactive calls. Rule for the calls: active = growth percent below 10; inactive = the rest.

Regarding `Cc1cccc2c(=O)c3c(sc12)c(NCCN)nc1ccccc13`, the growth in experiment [1] was 72.1%; in experiment [2], -77.6% (active); in experiment [3] it was -82.1% (active); in experiment [4], -93.9% (active); in experiment [5], -77.8% (active); in experiment [6], -90.5% (active).

Take `COC(=O)C1=Nc2ccc(F)cc2/C1=C/c1sc(=S)[nH]c1O`: the growth in experiment [1] was -3.33% (active); in experiment [7], -20.9% (active); in experiment [3] it was 12.5%; in experiment [4], 6.89% (active); in experiment [5], 25%; in experiment [6] it was 10.3%.

For `COC(=O)C1(C)COP(=O)(Nc2ccc(OC)cc2)OC1` (stereo unspecified), the growth in experiment [1] is 98.4%; in experiment [2], 108%; in experiment [3], 99.5%; in experiment [4] it was 95.3%; in experiment [5] it was 94.1%; in experiment [6], 103%.

In the case of `CCCC(c1nnnn1C1CCCCC1)N1CCN(C(=O)c2ccco2)CC1` (stereo unspecified), the growth was 58.9% in experiment [1]; -21.7% (active) in experiment [7]; 45.4% in experiment [3]; 31.7% in experiment [4]; 76.4% in experiment [5]; 47.5% in experiment [6].

In the case of `COc1ccc(-c2nc(N3CCN(C(=O)C4CCCCC4)CC3)c3c4c(sc3n2)CCCC4)cc1`, the growth in experiment [1] is 61.4%; in experiment [2] it was -1.68% (active); in experiment [3], -10.8% (active); in experiment [4], 17%; in experiment [5] it was 53.2%; in experiment [6], -46.4% (active).

Turning to `O=c1c2cc(F)ccc2sc2c(NCCN3CCCC3)nc3ccccc3c12`, the growth in experiment [1] was 86.7%; in experiment [2], 19.1%; in experiment [3], 30.4%; in experiment [4], 39.1%; in experiment [5] it was 30.9%; in experiment [6], 39.5%.

Consider `CC(=O)SC1CC(=O)C=C2CCC3C4CCC(=O)OC4(C)CCC3C21C` (stereo unspecified), for which the growth in experiment [1] is 92.4%; in experiment [2], 103%; in experiment [3] it was 97%; in experiment [4], 102%; in experiment [5] it was 99.3%; in experiment [6] it was 104%.

As for `c1ccc(-c2ccc(-c3nc4ccccc4[nH]3)cc2)cc1`, the growth in experiment [1] was 94.2%; in experiment [7], 82.4%; in experiment [3], 76.3%; in experiment [4] it was 74.1%; in experiment [6], 84.6%.

In the case of `Cc1c(-c2csc(-n3nc(C(F)(F)F)cc3C(F)(F)F)n2)no[n+]1[O-]`, the growth was 102% in experiment [1]; 99.2% in experiment [7]; 85.1% in experiment [3]; 93.1% in experiment [4]; 112% in experiment [5]; 104% in experiment [6].

For the compound `CCOC(=O)c1cc2c(n1Cc1cccc(OC)c1)-c1oncc1CCC2`, the growth in experiment [1] was 42.4%; in experiment [2], 23.6%; in experiment [3], 14.1%; in experiment [4], 25.2%; in experiment [5] it was 51.6%; in experiment [6] it was 27.1%.

Consider `CCN1C(=O)N(CC)C2C1NN=c1s/c(=C3\C(=O)N(C(C)C)c4ccccc43)c(=O)n12` (stereo unspecified), for which the growth in experiment [1] was 6.02% (active); in experiment [2] it was 27.1%; in experiment [3] it was 20.5%; in experiment [4], 10.1%; in experiment [5], 20.3%; in experiment [6], 15.3%.

For `COc1cc(C#N)cc2[nH]c(=O)oc12`, the growth in experiment [1] is 97%; in experiment [2], 101%; in experiment [3] it was 101%; in experiment [4], 102%; in experiment [5], 105%; in experiment [6], 101%.

Take `CC1=C(C(=O)OCC2CCN(C(=O)OC(C)(C)C)CC2)[C@H](c2cccc(Br)c2)C2=C(CC(C)(C)CC2=O)N1`: the growth in experiment [7] was 24.9%; in experiment [2] it was 28.2%; in experiment [3], 13.8%; in experiment [4], 17.7%; in experiment [5], 49.2%; in experiment [6], 25%.

Take `O=C(Nc1ccc(I)cc1F)c1cc(F)ccc1O`: the growth in experiment [7] was -5.16% (active); in experiment [2], 7.82% (active); in experiment [3] it was 0.117% (active); in experiment [4], -6.74% (active); in experiment [5] it was 8.95% (active); in experiment [6] it was -11.4% (active).

On to `O=C(Nc1ccc(Cl)cc1F)c1cc(Br)ccc1O`, for which the growth was 0.322% (active) in experiment [7]; 11.4% in experiment [2]; 4% (active) in experiment [3]; 5.79% (active) in experiment [4]; 16.7% in experiment [5]; 0.131% (active) in experiment [6].

Turning to `O=C(Nc1ccc(F)cc1F)c1cc(I)ccc1O`, the growth was 5.35% (active) in experiment [7]; 14.5% in experiment [2]; 5.52% (active) in experiment [3]; 6.45% (active) in experiment [4]; 24.4% in experiment [5]; 6.2% (active) in experiment [6].

Turning to `CN1CCN(c2nc(Nc3ccc(O)cc3)nc3ccccc23)CC1`, the growth in experiment [1] was 70.8%; in experiment [2] it was 57.2%; in experiment [3], 44.9%; in experiment [4], 94.6%; in experiment [6], 65.6%.

Consider `O=C(c1ccccc1)N(CCc1ccc(Cl)cc1)C(=S)N(C(=O)c1ccccc1)c1ccccc1`, for which the growth in experiment [7] is 96.8%; in experiment [2], 80.3%; in experiment [3], 35.7%; in experiment [4], 69.6%; in experiment [5], 105%; in experiment [6] it was 56.5%.
